Experimental data reported in PubChem BioAssay AID743279 (National Center for Advancing Translational Sciences (NCATS), 2014).
Screen size: about 360,000 compounds; about 17,000 (4.7%) were called active. Another 5% or so got no clear call; they are omitted. Cut-off read from the data, not from the text of the source: active = activity change below about -50%; inconclusive = mostly about -30% to -49%; inactive = weaker than that. The sample as a whole holds a higher share of actives than the screen did.

Experiment: qHTS for Inhibitors of Inflammasome Signaling: IL-1-beta AlphaLISA Primary Screen
Conditions: THP-1 LPS/ATP IL-1B secretion, 16 h; at 57.5 µM, hits give low values
Procedure, shortened: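 Secreted IL-1B measured by AlphaLISA bead assay after 16 h compound exposure of THP-1 cells; compounds (final up to 57.5 uM) added 1 h before LPS (250 ng/mL) and ATP (1.25 mM) stimulation; lower signal means less secretion.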
% is set by controls: 0 for no effect and ±100 for the full control effect.

Activity change, inactive:
COc1ccc(NC(=O)/C(N=Nc2cccc(S(=O)(=O)Nc3ccc(SC(F)F)cc3)c2)=C(\C)O)cc1 2.19%
Cc1ccccc1CS(=O)(=O)CC1(O)CCN(C(=O)c2cccc(C(F)(F)F)c2)CC1 9.6%
CCCCOC(=O)CCCc1ccc([N+](=O)[O-])cc1[N+](=O)[O-] 17.5%
CN1CCN(C(=O)c2ccccc2NC(=O)COc2ccccc2Cl)CC1 7.63%
CC(NC(=O)COc1cccnc1[N+](=O)[O-])c1ccc(Cl)cc1Cl (stereo unspecified) -26%
CC1(C(=O)O)CCN1C(=O)/C=C/c1ccccc1 (stereo unspecified) 23.5%
COc1ccc(N/C=C(\C2OC(=O)c3ccccc32)[N+](=O)[O-])cc1 (stereo unspecified) -0.0924%
Cc1ccsc1CNn1cnnc1SCc1ccccc1F -6.1%
O=C(Cc1ccc([N+](=O)[O-])cc1)NCCc1ccc2c(c1)OCO2 0%
COc1ccccc1Cc1c(-c2ccc(Cl)cc2)nc2ccc(Cl)cn12 16.9%
O=C(NCc1ccccc1)C1c2ccccc2OCC(=O)N1C1CC1 (stereo unspecified) -1.49%
CCOC(=O)C1=CC[C@@H](c2ccncc2)N(S(=O)(=O)c2ccc(C)cc2)C1 57.8%
COc1cc2[nH]c(O)c(C=O)c2cc1OC -8.17%
COc1ccc(Cc2nnc(NC(=O)c3cc(OC)c(OC)c(OC)c3)s2)cc1OC 64.7%
Cc1nn(-c2ccccc2)nc1C(=O)OCC(=O)N1CCCCC1C (stereo unspecified) 12%
C[C@H]1CN([C@@H](C)CO)C(=O)CCCn2cc(nn2)CO[C@@H]1CN(C)S(=O)(=O)c1cccc(C#N)c1 12.5%
CC(C)CC(CO)N1CCN(C(=O)c2ccc(Cl)cc2Cl)CCC1=O (stereo unspecified) 4.74%
COc1ccc(-n2cc(CN(C)Cc3n[nH]c(=O)[nH]3)c(-c3cccc(F)c3)n2)cc1 -3.96%
Cc1ccc(CNC(=O)C2CCN(S(=O)(=O)c3ccc4nc5c(c(C(=O)O)c4c3)CC(C)CC5)CC2)cc1 (stereo unspecified) 1.65%
CN1CCN(C(=O)C2=C[C@H](c3ccc4c(c3)OCO4)C[C@H](OCc3ccc(CO)cc3)O2)CC1 -10.6%
COC(=O)C1NN=C(C(=O)c2ccc(Br)cc2)C1c1cccc(Br)c1 (stereo unspecified) 19.6%
COc1cccc(NC(=O)CN(C)C(=O)CSC(=S)N2CCCC2)c1 6.49%
COc1ccc(OC)c(-c2csc(NC(=O)COC(=O)C3CC3)n2)c1 -8.53%
CN(C)CCNC(=O)/C(=C/c1cccc([N+](=O)[O-])c1)NC(=O)c1ccccc1 -4.01%
COc1ccc(/C=C/C(=O)OCC(=O)N2CCN(S(=O)(=O)c3ccc(C)cc3C)CC2)cc1OC 1.01%
COc1cccc(C(NC(C)=O)c2nc(-c3ccccc3OC)cs2)c1 (stereo unspecified) 9.34%
Cc1cc(C)cc(NS(=O)(=O)Cc2ccccc2)c1 -5.28%
O=C(CSC1=NCCS1)Nc1nc(-c2ccccc2)cs1 -4.52%
CCN(CC)S(=O)(=O)c1ccc(N2CCOCC2)c(NC(=O)c2ccc(=O)n(C)n2)c1 8.34%
COc1cccc(CN(C)CC(=O)Nc2ccccc2C(=O)Nc2ccccc2)c1 58.1%
COCCCN1C(=O)C(CC(=O)NCc2cccs2)CC(C(=O)N2CCOCC2)=C1C (stereo unspecified) -1.75%
C(=N\Nc1ccc2ccccc2n1)/c1ccc2c(c1)OCO2 -9.79%
CCOC(=O)N1CCN(CCC(=O)Nc2ccccc2)CC1 -4.73%
CCC(Oc1ccccc1)C(=O)OCC(=O)Nc1c(C)nn(-c2ccccc2)c1C (stereo unspecified) 8.98%
CCc1ccccc1OCC(=O)Nc1nnc(C2CC2)s1 -16.9%
C=C(C)C1CC=C(C)/C(=N\NC(=O)CNc2ccccc2OC)C1 (stereo unspecified) -1.86%
COc1cc(C(=O)NCc2nnc(SCC(=O)c3ccc(Cl)cc3)o2)cc(OC)c1OC 9.13%
C#CCOc1ccccc1/C=C1/C(=O)ON=C1C -15%
O=C(NCCN1CCN(C(=O)c2cccc([N+](=O)[O-])c2)CC1)C(=O)NCc1ccc(Cl)cc1 -11.8%
Cc1nc(SCC(=O)c2ccccc2)c([N+](=O)[O-])[nH]1 23.3%
Cn1ccc(=Nc2ccc(NC(=O)c3ccc(N=c4ccn(C)c5ccc([N+](=O)[O-])cc45)cc3)cc2)cc1 -20.4%
O=C1N=C(N2CCOCC2)S/C1=C\C=C/c1ccccc1 -18%
CC(C)n1ncc2c(C(=O)N3CCN(Cc4cccs4)CC3)cc(C3CC3)nc21 -6.72%
COc1ccc(-c2ccc(CN3C(CC(C)C)C(=O)N(Cc4cn(CC5CCCCC5)nn4)CCS3(=O)=O)cc2)cc1 (stereo unspecified) 18.2%
O=[N+]([O-])c1ccc2c(c1)C(N1CCOCC1)/C(=C/C1(O)CCCCC1)O2 (stereo unspecified) 4.33%
O=C(NCc1ccccn1)Nc1ccc(Cl)cc1 -6.13%
CC(=O)NC(c1cccc(F)c1)c1nc(-c2cccc(F)c2)cs1 (stereo unspecified) -16.3%
CC(C)OCC(O)CN1CCN(C(c2ccccc2)c2ccccc2)CC1 (stereo unspecified) -6.29%
O=C(Nc1ccccc1)C1CC(=O)n2c(nc3ccccc32)N1 (stereo unspecified) -5.02%
O=C1N[C@@H](Cc2ccccc2)C(=O)N2[C@@H]3N(S(=O)(=O)c4ccc(F)cc4)c4ccccc4[C@]3(Br)C[C@@H]12 -2.75%
CN1CCOC1c1ccc(C2OCCN2C)cc1 (stereo unspecified) 5.1%
CCC(C)C(CO)NC(=O)/C=C/[C@H]1O[C@@H](n2cnc3c(NC(=O)c4ccccc4)ncnc32)[C@H](O)[C@@H]1O (stereo partly specified) -22%
CCC/C(C)=N\Nc1nc2c(c(=O)n(C)c(=O)n2C)n1C 6.47%
CCCCNS(=O)(=O)CCNCc1ccccc1OC 3.56%
COC(=O)c1c(C)oc(C)c1S(=O)(=O)Nc1ccc(C(C)C)cc1 5.75%
Cc1cccc(C(=O)Nc2ccc3c(c2)C(=O)N(CC(C)C)C3=O)c1 0.513%
C[C@@H]1CN([C@H](C)CO)C(=O)CCCn2cc(nn2)CO[C@H]1CN(C)S(C)(=O)=O -20.6%
OCCN1CCN(c2nnc(-c3ccccc3)c3ccccc23)CC1 23.6%
CC(OC(=O)c1ccccc1NCCO)C(=O)Nc1ccnn1C(C)C (stereo unspecified) 0%
Cc1ccc(Cn2cc(CN3CC(N4CCN(C)CC4)CS3(=O)=O)nn2)cc1 (stereo unspecified) 1.38%
CC(C)CCn1cnc2c1c(=O)n(CC(=O)NC(N)=O)c(=O)n2Cc1ccccc1 -1.43%
Cc1cc(N2CCN(c3ccc(F)cc3)CC2)n2ncnc2n1 -4.74%
Cc1ccc(S(=O)(=O)N2CCC(=O)N([C@H](COCc3ccccc3)C(C)C)CC2)cc1 29.8%
COCCNC(=S)N1CCN(C)CC1 26.6%
Fc1ccc(NC(=S)N2CCc3[nH]c4ccccc4c3C2)cc1 11.5%
Cc1ccc(-c2ccc(CN3C(C(C)C)C(=O)N(Cc4cn(CCC5OCCO5)nn4)CCS3(=O)=O)cc2)cc1 (stereo unspecified) 14.8%
C=CCC[C@@H](Cc1ccc(F)cc1)C(=O)OC[C@@H](C)NC(=O)[C@H](CC=C)CC(=O)N(CCO)Cc1ccccc1 -24.1%
O=C(NCc1ccccc1)C1=C[C@H](C2CC2)C[C@H](OCc2ccc(CO)cc2)O1 -25.1%
COc1ccc(C2OC(CCc3ccccc3)Cc3[nH]c(=S)[nH]c(=O)c32)cc1 (stereo unspecified) -10.2%
CCOc1ccc2[nH]c(=S)sc2c1 32.5%
CCOc1ccc(-c2ccc(SCC(=O)N3CCOCC3)nn2)cc1 71%
CC1(C)CC(=O)C=C(c2ccccc2CO)C1=O 22.9%

Activity change, active:
CC(=O)Nc1ccc(CNc2nc(NCCN(C)C)nc3cc(-c4ccccc4)sc23)cc1 -108%
O=C(/C(=C/c1cccc(Cl)c1)c1nc2ccccc2[nH]1)c1ccccc1 -95.6%
CCOC(=O)N1CCC(N2Cc3cccc(C(=O)Nc4c(C)cccc4CC)c3C2=O)CC1 -55.1%
COc1cc([N+](=O)[O-])ccc1NC(=O)COC(=O)CCOc1ccc(C)cc1 -81.7%
N=C1C(c2nc3ccccc3s2)=C(O)CN1NC(=O)c1ccc([N+](=O)[O-])cc1 -90.6%
O=C(O)c1ccc2c(=O)n3c(nc2c1)/C(=C/c1ccc(Cl)c([N+](=O)[O-])c1)CC3 -64.3%
C#CCOCCOCCOCCNc1nc(N2CCN(C(=O)CCCCCCCCCCNC(=O)Cn3cc(CCCCCN)nn3)CC2)nc(N2CCN(C(=O)CCCCCCCCCCNC(=O)[C@H](CO)n3cc(CCCSC)nn3)CC2)n1 -72.1%
O=C(N/N=C/c1cccc(Br)c1)c1ccc(N2CCCC2=O)cc1 -55.3%
CCn1nc(C)c(NC(=O)/C=C/c2ccc(OC)c(COc3ccc(Br)cc3)c2)c1C -50.3%
Cc1csc(NC(=S)Nc2cccc(Cl)c2)n1 -99.2%
O=S(=O)(Cc1cc(Cl)nc(-c2cccnc2)n1)c1ccccc1 -98.6%
FC(F)(F)C1CCCN(c2nsc3ccccc23)C1 (stereo unspecified) -76%
CCCCCc1c(-c2ccc(OC)c(OC)c2)ncn1CCc1ccccc1OC -71.5%
CC(C)c1cc(C(=O)N/N=C/C(Br)=C/c2ccccc2)n[nH]1 -78.1%
CCCCCCCCNS(=O)(=O)CCNC1CCCCC1 -65.1%
Cc1ccc(/C=C2/SC(=S)N(CCC(=O)NCCCN3CCOCC3)C2=O)cc1 -83.3%
NC(N)=N/N=C/c1ccc(OCc2ccc(Cl)cc2Cl)cc1 -97.9%
COc1ccc(CCNC(=O)c2ccc(NC(=O)CC3SC(N4CCCCC4)=NC3=O)cc2)cc1OC (stereo unspecified) -53.6%
Cc1ccc2c(N)c(C(=O)c3ccccc3)sc2n1 -69.1%
